Screening data as filed in PubChem BioAssay.
The list is not random: actives were taken first. Their share in the collection is about 2.9%.
PTAP TSG101 blk = qHTS Assay for Iinhibitors of HIV-1 Budding by Blocking the Interaction of PTAP/TSG101; Tumor susceptibility gene 101 protein (Homo sapiens), Q99816; Fluorescence polarization, FITC-PTAP peptide / Tsg101 binding; Potency, µM (series often up to 115 µM), usual class: inhibitors; 340,000 tested, under 10 active; AID 493005, 2010; active means well fitted inhibition curve with a large enough effect in the main read-out, with a control signal flat, not every such curve was filed as active; inconclusive means small, poorly fitted or top-dose-only effect, or effect the other way, or a change in a side signal; inactive means no such curve, though single readings can be large or run the other way
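Tsg101 binding domain (10 uM final) was mixed with compound and a FITC-labeled PTAP peptide (50 nM final) in HEPES pH 7.5 buffer with NaCl, Tween 20, EDTA and TCEP; fluorescence polarization was read after 20 min at r.t.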
Rango-impB inh = qHTS Assay for Inhibitors of Rango (Ran-regulated importin-beta cargo) - Importin beta complex formation; Importin subunit beta-1 (Homo sapiens), Q14974; Rango CFP/YFP FRET sensor + importin beta, 45 min; Potency, µM (series often up to 92.2 µM); 340,000 tested, 0.031% active; further: nearly all actives have a fitted effect of over 15% in size
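Inhibition scored from the CFP 486 nm/YFP 530 nm FRET ratio 45 min after adding 0.125 microM importin beta to 50 nM Rango biosensor preincubated 5 min with compound (room temperature, PBS with DTT, Tween-20, BSA). No-importin wells as positive control.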
Mm-Cpn inhibitor = Inhibitors of TCP-1 ring complex (TRiC) of Methanococcus maripaludis (MmCpn): qHTS; Chaperonin Mm-Cpn (Methanococcus maripaludis); purified Mm-Cpn ATPase, ADP Transcreener TR-FRET; AID 504842, 2011; Potency, µM (titrated, usually from 76.9 µM), hits mostly inhibitors; 330,000 tested, 0.031% active; active means well fitted inhibition curve with a large enough effect; inconclusive means small, poorly fitted or top-dose-only effect; further: nearly all actives have a fitted effect of over 80% in size
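TR-FRET (320 nm excitation; 590 and 665 nm emission) reports ADP made from 10 uM ATP by 25 nM enzyme; compounds were preincubated 10 min, reaction run 30 min, both at 37°C.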
DRD3 agonist = qHTS of D3 Dopamine Receptor Agonist: qHTS; D(3) dopamine receptor (Homo sapiens), P35462; D3R DiscoveRx beta-arrestin cells, luminescence, 90 min; max activation, %; 410,000 tested, 0.58% active; AID 652048, 2013; in the data active means max activation above about 30%
Target sequence (P35462 whole entry, looked up): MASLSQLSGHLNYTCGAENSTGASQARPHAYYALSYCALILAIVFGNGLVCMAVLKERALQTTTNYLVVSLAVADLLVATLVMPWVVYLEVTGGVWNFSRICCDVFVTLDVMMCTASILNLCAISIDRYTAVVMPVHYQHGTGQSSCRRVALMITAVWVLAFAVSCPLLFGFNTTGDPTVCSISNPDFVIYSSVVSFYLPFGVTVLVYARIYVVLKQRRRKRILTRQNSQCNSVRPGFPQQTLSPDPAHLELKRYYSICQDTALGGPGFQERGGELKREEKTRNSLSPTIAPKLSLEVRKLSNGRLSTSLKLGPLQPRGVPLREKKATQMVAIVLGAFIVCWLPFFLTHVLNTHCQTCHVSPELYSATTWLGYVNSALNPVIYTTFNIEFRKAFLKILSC
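Agonist mode: compounds and dopamine controls were applied to plated cells for 90 min at 37 degrees C after an overnight attachment at 1500 cells/well. Luminescent read-out followed 30 - 60 minutes at room temperature with DiscoveRx detection reagent.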
DRD3 antagonist = qHTS of D3 Dopamine Receptor Antagonist: qHTS; D(3) dopamine receptor (Homo sapiens), P35462; D3R cells, DiscoveRx beta-arrestin luminescence, antagonist mode; hits give low values; max response, negative = inhibition, %; 360,000 tested, 2.5% active; in the data active means max response below about -50%; inconclusive means no clear call, values can overlap the other calls
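Cells plated overnight at 1500 cells/well, then exposed to library compounds with dopamine controls for 90 minutes at 37 degrees C. DiscoveRx reagent added for 30–60 minutes at room temperature; luminescence read, quantitative HTS format.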
Rango dissoc inh = qHTS Assay for Inhibitors of RanGTP induced Rango (Ran-regulated importin-beta cargo) - Importin beta complex dissociation; Snurportin-1 (Homo sapiens) + GTP-binding nuclear protein Ran (Homo sapiens) + Importin …; Biochemical FRET Rango-importin beta, RanGTP-induced dissociation; Potency, µM (titrated, usually from 46.1 µM); 340,000 tested, 0.071% active; AID 540253, 2011; further: nearly all actives have a fitted effect of over 45% in size
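Rango (0.1 uM)–importin beta (0.25 uM) complex; RanGTP-RCC1 trigger; 45 min RT; CFP/YFP FRET read.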
A number is an active result; . = inactive; ? = inconclusive; / = no result given; ! = repeats disagree. Unless noted, the call rests on the fitted dose curve.

SMILES | PTAP TSG101 blk | Rango-impB inh | Mm-Cpn inhibitor | DRD3 agonist | DRD3 antagonist | Rango dissoc inh
CCN1C(=O)c2ccccc2Sc2ccc(NC(=O)N3CCN(c4cc(C)ccc4C)CC3)cc21 | / | / | / | . | / | /
CCSC1=N/C(=C\c2ccc3c(c2)OCO3)C(=O)S1 | . | ? | . | . | . | 16µM
CC1CCN(S(=O)(=O)c2ccc3c(c2)CCN3C(=O)Nc2cccc(Br)c2)CC1 | / | / | / | . | / | /
CCCCn1cc(S(=O)(=O)c2ccc(OC)cc2)c(=O)c2cc(F)c(N3CCOCC3)cc21 | / | / | / | . | / | /
CCc1nn(CC(=O)N2CCN(c3cccc(Cl)c3)CC2)c(=O)c2cc3sccc3n12 | / | / | / | . | / | /
COc1ccccc1CNc1nc2c(S(=O)(=O)c3ccc(C)c(C)c3)nnn2c2ccc(Cl)cc12 | / | / | / | . | / | /
Cc1ccc(NC(=O)C(C)OC(=O)c2ccc(NS(=O)(=O)c3ccc(F)c(F)c3)cc2)cc1 (stereo unspecified) | . | . | . | . | . | .
CCOC(=O)Cn1c(=O)oc2cc(S(=O)(=O)Nc3cccc(C)c3)ccc21 | . | . | . | . | -59 | ?
O=C(CN1C2CCCC1CC(NC(=O)c1ccco1)C2)Nc1ccccc1 (stereo unspecified) | . | . | . | . | -58 | .
Cc1cc(NC(=O)CCCS(=O)(=O)c2nc(-c3cccs3)cc(C(F)(F)F)n2)no1 | . | . | . | . | -106 | .
COc1ccc(CN2CCC(N(CCc3ccccc3)Cc3ccccc3)CC2)c(OC)c1 | . | . | . | . | -61.6 | .
CCOC(=O)Cn1c(=O)oc2cc(S(=O)(=O)Nc3cc(OC)cc(OC)c3)ccc21 | / | / | / | . | / | /
Cc1ccc(Nc2nc3nonc3nc2Nc2cccc(C(F)(F)F)c2)cc1Cl | / | / | / | . | / | /
COc1ccc(C(=O)CN2CCN(S(=O)(=O)c3ccc(F)cc3)CC2)cc1 | / | / | / | . | / | /
O=C(Nc1ccccc1)c1ccc(CN2CCC(Cc3ccccc3)CC2)cc1 | . | . | / | . | -51.2 | .
Cc1ccc(C(C)C)c(OCc2nn(CC(=O)c3ccc(Cl)cc3)c3[n+]2CCCCC3)c1 | . | . | . | . | -52 | .
CCNc1nc(SCC(=O)Nc2ccc(Cl)c(Cl)c2)nc(N(C)C)n1 | . | . | . | . | . | .
COCCNC(=O)C1(C)CCCN(Cc2ccc(C)c3ccccc23)C1 (stereo unspecified) | / | / | / | . | -52 | /
CCCCN(CCCC)CCNC(=O)c1cn(C)c2ccc(S(=O)(=O)N3CCOCC3)cc2c1=O | / | / | / | . | / | /
C=CCNCCCOc1ccc(Cl)cc1Br | . | . | . | . | -67 | .
OCCCn1c(C2CCCN2c2nc(-c3ccc(F)cc3)cs2)nc2cc(Cl)c(Cl)cc21 (stereo unspecified) | . | . | / | . | -55.7 | .
CCOc1ccc(S(=O)(=O)Nc2cc(C)ccn2)c2ccccc12 | . | . | . | 32 | . | .
CCCN1C2CCCC1CC(NC(=O)c1ccc(C(C)(C)C)cc1)C2 (stereo unspecified) | . | . | . | . | . | .
Cc1ccccc1OCC(=O)OCc1cc(=O)n2nc(C3CCCCC3)sc2n1 | / | / | / | . | / | /
CCn1c(SCC(=O)Nc2ccc(C(C)=O)cc2)nc2nc3c(cc2c1=O)CCCC3 | . | . | . | 30 | . | .
SMILES | PTAP TSG101 blk | Rango-impB inh | Mm-Cpn inhibitor | DRD3 agonist | DRD3 antagonist | Rango dissoc inh
Cn1c(C(=O)NCCCN2CCN(c3ccccc3F)CC2)cc2c(=O)[nH]c3ccccc3c21 | . | . | . | . | . | .
N/C(=N\OC(=O)CC1CCCCC1)c1cccnc1 | . | . | . | . | -151.4 | .
CCOC(=O)C1(CCOc2ccccc2)CCN(Cc2ccc(C(=O)OC)cc2)CC1 | . | . | . | . | -60 | .
O=[N+]([O-])c1ccc(S(=O)(=O)N2CCN(C3CCN(Cc4ccccc4)CC3)CC2)cc1 | . | . | . | . | ? | .
CCC1(C)Cc2c(C#N)c(N)n(-c3ccccc3)c(=S)c2CO1 (stereo unspecified) | . | . | . | . | . | .
Cc1ccc2nc(C(C)(C)C)c(Cc3ccsc3)n2c1 | / | / | / | . | -107 | /
COC(=O)c1ccc(Cn2c(=O)cc(C)c3c(C)nn(C)c32)cc1 | / | / | / | 36.9 | / | /
N/C(=N\OC(=O)c1ccccc1Br)c1ccc([N+](=O)[O-])cc1 | . | . | . | . | -70.8 | .
Cc1cccc(NC(=O)c2cc(S(=O)(=O)N3CCc4ccccc43)ccc2F)c1C | / | / | / | . | / | /
CC1CCCN(CC(O)COc2ccc(-c3ccccc3)cc2)C1 (stereo unspecified) | . | . | . | . | ? | .
CC1CN(CC(O)COc2ccc(C(C)C)cc2)CC(C)O1 (stereo unspecified) | . | . | . | . | . | .
COCC(=O)Nc1cc(Sc2ccccc2)ccc1N=C(NC(=O)OC)NC(=O)OC | / | / | / | . | / | /
CCCN1CCC(N(CCc2ccccc2)Cc2ccccc2)CC1 | . | . | . | . | -96.6 | .
COc1cc(C2C=C(C34CC5CC(CC(C5)C3)C4)NC(=S)N2)cc(OC)c1OC (stereo unspecified) | . | . | . | . | -82 | .
CCCCN1C(=O)CN(C2CCCCCC2)C(=O)C1c1ccc(OCCC)c(OC)c1 (stereo unspecified) | / | / | / | . | / | /
Cc1sc2ccccc2c1CNC[C@H]1O[C@@H](n2cnc(C(N)=O)n2)[C@H](O)[C@@H]1O | . | . | / | 47.9 | . | .
CC(C)Oc1ccc(OCCCN2CCCCCC2)cc1 | . | . | . | . | -83.9 | .
CC(C)C[C@H]1CN([C@@H](CC(C)C)CN2CCCC2CN2C(=S)NC[C@@H]2Cc2ccccc2)C(=S)N1CC1CCCCC1 (stereo partly specified) | / | / | / | . | -111.9 | /
COc1ccc(N=C2S/C(=C\c3ccc(Cl)c([N+](=O)[O-])c3)C(=O)N2CCN(C)C)cc1 | . | . | . | . | -128 | .
CCOC(=O)C1(C)/C(=N/Nc2ccc(Cl)cc2)C(=O)C(=O)N1c1ccccc1 (stereo unspecified) | . | . | . | . | ? | .
CCOc1ccc(CCNC(=O)c2[nH]c3cc(OC)ccc3c2Sc2ccccc2)cc1OCC | / | / | / | . | / | /
CCCN(C(=O)Cc1csc(-c2ccccc2)n1)C1CCS(=O)(=O)C1 (stereo unspecified) | . | . | . | . | . | .
